Assay results from PubChem BioAssay (NCI).
About 79,000 compounds went through this panel and 15% of them were active in at least one assay; those are over-represented in the sample as a whole. Cut-off read from the data, not from the text of the source: active = growth inhibition above about 70%; inactive = the rest.

Columns and labels:
[1] = NCI Yeast Anticancer Drug Screen. Data for the rad50 strain (AID 155);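 note: 0% = growth of vehicle-only cultures of the same strain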; conditions: S. cerevisiae rad50 strain growth inhibition; at 50.0 µM; active compounds read high
Method in brief: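 Genetically altered yeast (DNA repair pathway); compound treatment; growth inhibition vs vehicle ctrl.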

[2] = NCI Yeast Anticancer Drug Screen. Data for the mec2-1 strain (AID 157); conditions: S. cerevisiae mec2-1 strain, at 50.0 µM, active compounds read high
Method in brief: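 Yeast mec2-1 mutant treated with compound. Readout: growth inhibition vs vehicle controls.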

[3] = NCI Yeast Anticancer Drug Screen. Data for the sgs1 mgt1 strain (AID 161);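 note: 0% = growth of cultures given vehicle only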; conditions: S. cerevisiae sgs1 mgt1 strain, at 50.0 µM, active compounds read high
Method in brief: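 Genetically altered yeast, compound exposure, growth inhibition relative to vehicle.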

[4] = NCI Yeast Anticancer Drug Screen. Data for the cln2 rad14 strain (AID 165);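 note: 0% = growth equal to vehicle treated cultures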; conditions: S. cerevisiae cln2 rad14 strain, at 50.0 µM, active compounds read high
Method in brief: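 cln2 rad14 yeast strain; compound exposure; growth inhibition read vs vehicle controls.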

[5] = NCI Yeast Anticancer Drug Screen. Data for the bub3 strain (AID 167); conditions: S. cerevisiae bub3 mutant strain, at 50.0 µM, active compounds read high
Method in brief: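 Yeast carrying a defined mutation is treated with each compound, and growth is compared with that of vehicle-exposed cells to give inhibition.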

[6] = NCI Yeast Anticancer Drug Screen. Data for the mlh1 rad18 strain (AID 175); conditions: S. cerevisiae mlh1 rad18 strain growth inhibition; at 50.0 µM; active compounds read high
Method in brief: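 Yeast w/ defined DNA-repair lesions; compound exposure; growth vs vehicle controls → % inhibition.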

Measured: growth inhibition

Oc1cccnc1CN1CCOCC1
inactive: [1] -3.55% | [2] -14.3% | [3] -12.6% | [4] 8.8% | [5] -6.15% | [6] 6.95%

Cn1c(N)c2c(=O)n(C)c3c(c2c(C#N)c1=O)CCSc1ccccc1-3
inactive: [1] -4.4% | [2] -6.35% | [3] 0.25% | [4] -36.5% | [5] -5.2% | [6] -1.9%

Fc1ccc(F)c(C2SCc3nc4ccccc4n32)c1 (stereo not drawn)
inactive: [1] 19.4% | [2] 19.1% | [3] 33.1% | [4] 25.1% | [5] 16.6% | [6] 24.6%

CCOC(=O)C(=CN(C)c1ccc([N+](=O)[O-])cc1)C(=O)OCC
inactive: [1] 0.15% | [2] 6.65% | [3] 15.6% | [4] 12.1% | [5] 24.4% | [6] 15.5%

CCN(CC)CCN1C(=O)N(CCN(CC)CC)C(=O)C(CC)(CC)C1=O
inactive: [1] 13.9% | [2] -2.15% | [3] 12.5% | [4] 22.9% | [5] -1.65% | [6] 34.1%

CC(=O)C[n+]1ccccc1Sc1ccc(Cl)cc1
inactive: [1] 12.6% | [2] -9.25% | [3] 14.1% | [4] 19.1% | [5] 3.55% | [6] 56.7%

CC(C)(C)c1ccc(O)c(C(O)c2cccnc2)c1 (stereo not drawn)
inactive: [1] 18.7% | [2] 16.6% | [3] 16.5% | [4] 13.9% | [5] 29.8% | [6] 39.2%

CCCCCCCCCCCCCCCCOc1ccc(C2=NCC(C)S2)c(C)c1 (stereo not drawn)
inactive: [1] 3.6% | [2] 2.6% | [3] 12.1% | [4] 45.7% | [5] -1.6% | [6] 38.1%

CSc1ccc(NC(=O)Nc2ccc(Nc3ccccc3)cc2)cc1
inactive: [1] -0.95% | [2] 29.8% | [3] 15.1% | [4] -11.9% | [5] 14.2% | [6] 23.3%

Cc1cc2c(c(=O)o1)C(C)CC(c1c(O)cc(C)oc1=O)O2 (stereo not drawn)
inactive: [1] 15.3% | [2] 5.35% | [3] 16.8% | [4] 5.85% | [5] 14.1% | [6] 20.6%

Cc1c(Cl)cc(Cl)c(N)c1Cl
inactive: [1] -4.4% | [2] -13.7% | [3] -18% | [4] -5.3% | [5] -16.1% | [6] -15.2%

NC1=NC(c2ccccc2)N=C(Nc2ccccc2)N1 (stereo not drawn)
inactive: [1] 37.2% | [2] 1.4% | [3] 16.4% | [4] -15% | [5] 15.2% | [6] 41.6%

COCCCNC1=C(C#N)C(=O)NC(c2cccs2)S1 (stereo not drawn)
inactive: [1] 2% | [2] 0.15% | [3] 3.45% | [4] 1.25% | [5] 5.3% | [6] -34.8%

CCN(CC)CCC(CCN(CC)CC)(COC(=O)c1ccc([N+](=O)[O-])cc1)c1ccccc1
inactive: [1] 19.7% | [2] 9.1% | [3] 20.1% | [4] -4.15% | [5] -0.55% | [6] 12.6%

CCC1(O)CC2C3C(C(=O)OC)=C4Nc5ccccc5C45CCN(C31)C25 (stereo not drawn)
inactive: [1] 6.2% | [2] -6.3% | [3] 3.35% | [4] 11.8% | [5] 1.9% | [6] -2.1%

Nc1ccc2ccc(NS(=O)(=O)N3CCCCC3)cc2c1
inactive: [1] 31.8% | [2] 46.9% | [3] 43.1% | [4] 52.6% | [5] 18.5% | [6] 50.9%

CC1=NOC(C)(O)/C1=N/O (stereo not drawn)
inactive: [1] 6.8% | [2] 1.05% | [3] 17.9% | [4] -2.75% | [5] 9.75% | [6] -21.3%

ClC1=C(Cl)C2(Cl)CC1(Cl)C1CCCCC12 (stereo not drawn)
inactive: [1] 18.9% | [2] -10.4% | [3] 21.4% | [4] -17.4% | [5] 16.6% | [6] -10.6%

CCC(CC)(C(=O)O)C(=O)O
inactive: [1] 34.1% | [2] 9.3% | [3] -3.35% | [4] -33.2% | [5] 12.7% | [6] 5.8%

O=C(/C=C/c1cccs1)c1ccc(C(=O)/C=C/c2cccs2)cc1
inactive: [1] -32.6% | [2] -46.4% | [3] -18% | [4] 11.2% | [5] -3.5% | [6] -31.9%

CCCCOCCOCCOC(=O)C(C)O (stereo not drawn)
inactive: [1] -5.6% | [2] -4.7% | [3] -3.95% | [4] 5.1% | [5] -7.25% | [6] -14%

CCOC(=O)[C@H]1Nc2ccc(C)cc2C2c3ccccc3CC21 (stereo partly drawn)
inactive: [1] -1.5% | [2] -28.2% | [3] 3.45% | [4] -1.7% | [5] -23.3% | [6] -22.8%

Cc1cccc(C[N+](C)(C)CCO)c1C
inactive: [1] -0.5% | [2] -13.2% | [3] 3.4% | [4] 6.7% | [5] 3.45% | [6] -20.6%

CCc1nc(-c2ccccc2)nc2c1nc(-c1cccc(C)c1)n2Nc1ccccc1
inactive: [1] 1.45% | [2] 3.1% | [3] -6.15% | [4] -3% | [5] -1.6% | [6] 24.1%

CC(C)(C)OC(=O)NCCc1ccc(N)cc1
inactive: [1] -18.1% | [2] -5.55% | [3] 22.9% | [4] -0.7% | [5] 8.05% | [6] -10.2%

CC(=O)c1ccc(Cl)c(-n2cccc2)c1
inactive: [1] 4.2% | [2] -12.1% | [3] 13% | [4] 17.6% | [5] 17.8% | [6] -0.45%

O=C1CSC(c2cccc(O)c2O)N1c1nncs1 (stereo not drawn)
inactive: [1] 1.35% | [2] 0.25% | [3] 1.85% | [4] -6.9% | [5] 5.9% | [6] -5.35%

CCCCOc1ccc([N+](=O)[O-])cn1
inactive: [1] 20.8% | [2] -14.6% | [3] 3.15% | [4] 26.1% | [5] -7.6% | [6] 9.15%

Cc1ccc(NC(=O)/C=C/c2ccccc2)cc1Cl
inactive: [1] 2% | [2] 14.2% | [3] 8.15% | [4] -5.5% | [5] 27.4% | [6] 16.1%

O=[N+]([O-])c1cc(C(F)(F)F)ccc1S(=O)(=O)c1ccccc1
inactive: [1] 40.4% | [2] 8.5% | [3] 8.7% | [4] 13.7% | [5] 14.1% | [6] 17.6%

Cc1ccc(C(=O)OCc2ccccc2CN2CCCCC2)cc1
inactive: [1] 1.6% | [2] -8.35% | [3] -22.6% | [4] -19.7% | [5] 3.6% | [6] 2.1%

O=C(N/N=C\c1coc([N+](=O)[O-])c1)N/N=C/c1ccoc1
inactive: [1] 0.75% | [2] 14.2% | [3] 3.65% | [4] -25.7% | [5] -8.35% | [6] 1.1%

Cc1c(C(=O)CC2OC(=O)C(Cl)=C2Cl)c2ccccc2n1C(=O)Nc1ccc(Cl)cc1 (stereo not drawn)
inactive: [1] 15.8% | [2] -6.75% | [3] 11.1% | [4] -32.4% | [5] 5.05% | [6] 5.3%

CCOC(=O)C(=O)C(CCc1ccc2ccc3cccc4ccc1c2c34)C(=O)OCC (stereo not drawn)
inactive: [1] 10.2% | [2] 20.9% | [3] 6.55% | [4] -21.8% | [5] 0.35% | [6] 31.4%

O=C(OCCN=c1c2ccccc2ccc2ccccc12)c1cc([N+](=O)[O-])cc([N+](=O)[O-])c1
inactive: [1] 13.1% | [2] 4.75% | [3] 34.3% | [4] 21% | [5] 13.6% | [6] 39.8%

CCCCCCC#CC(=O)OCCCC
inactive: [1] -9.8% | [2] -14.9% | [3] 6.05% | [4] -20% | [5] -21.5% | [6] -16.4%

O=C(/C=C/c1ccccc1)Cc1nc2nnc(NC(=O)Nc3ccc(Cl)cc3)n2[nH]c1=O
inactive: [1] -9.15% | [2] 1.85% | [3] 1.5% | [4] -8.05% | [5] 6.15% | [6] 4.65%

CN=C/C(C(C)=O)=C(\C)O
inactive: [1] 4.1% | [2] -0.05% | [3] -4.85% | [4] 3.6% | [5] 8.5% | [6] 0.65%
